Compound activity as filed in PubChem.
Marburg entry inh: blocks Marburg virus binding to or entry into cells; Marburg virus pseudotyped entry inhibition, cell reporter; 1.8% of 300,000 active; Potency, µM (doses to about 37.8 µM), hits mostly inhibitors; calls by dose curve; tested in HEK293 cells
RE007 growth inh: less growth of the S. pombe RE007 Vpr strain; 0.21% of 360,000 active; S. pombe RE007 Vpr strain, BacTiter-Glo ATP luminescence, 24 h; Potency, µM (top dose mostly 92.2 µM), actives largely listed as inhibitors; active means well fitted falling curve with a large enough effect; inconclusive means small, poorly fitted or top-dose-only effect; inactive means no such curve, though single readings can be large or run the other way; further: nearly all actives have a fitted effect of over 50% in size
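Fission yeast strain RE007, carrying one chromosomally integrated HIV-1 vpr copy, was seeded at OD 0.01 in PMG+AL medium with 23 nL pinned compound. After 24 h at 30 °C and 99% humidity, viability was read by BacTiter-Glo luminescence.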
HCV inh: inhibitors of hepatitis C virus infection | 3.4% of 340,000 active | Potency, µM (doses to about 41.8 µM), hits mostly inhibitors | Huh7.5.1 HCVcc-Cre infection, luciferase reporter, 44 h | AID 651820
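A cell-based infection assay in which seeded cells (1,000 per well) receive test compound after 4 h, are inoculated with HCVcc-Cre at approximately 0.5 moi, and are incubated 44 h before luminescence detection.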
LASV entry inh: inhibitors of Lassa virus binding or cell entry; Lassa virus pseudotype entry inhibition, cell reporter; Potency, µM (series often up to 37.9 µM), most hits filed as inhibitors; 1.2% of 300,000 active; AID 540256; calls by dose curve; tested in HEK293 cells; further: nearly all actives have a fitted effect of over 50% in size
Sm TGR inh: S. mansoni TGR enzyme inhibition | Q962Y6 | purified TGR, DTNB reduction, TNB absorbance 405 nm | Potency, µM (series often up to 114 µM), actives largely listed as inhibitors | 3% of 360,000 active; further: nearly all actives have a fitted effect of over 60% in size
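TGR 20 nM + NADPH 100 uM (dispensed conc.), cpd preinc 15 min RT; start with NADPH (500 uM addition) then DTNB (15 mM addition). Kinetic TNB absorbance, 405 nm filter. Four-parameter Hill fit across titration.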
FMDV inh: blocks foot and mouth disease virus | FMDV antiviral cell-based qHTS | 1.2% of 410,000 active | Potency, µM (top dose mostly 57.9 µM), usual class: inhibitors | AID 1159524; calls by dose curve; tested in HEK293T cells; further: read-out not given here; nearly all actives have a fitted effect of over 45% in size
Each line names hits and unclear results; the compound was inactive in the other large screens. An excerpt weighted towards active compounds, which were near 7.2% of everything screened. Unless noted, the call rests on the fitted dose curve; in most records, active means well fitted curve in the direction sought with a large enough effect; inconclusive means small, poorly fitted or top-dose-only effect, or another doubt; inactive means no such curve, though single readings can be large; an effect the other way counts as inactive or inconclusive.

Cc1ccc2onc(CC(=O)N3CCN(c4ccc(F)cc4)CC3)c2c1	none (no result: Marburg entry inh, RE007 growth inh, HCV inh)
O=C(NCCc1ccccc1)c1ccc(Nc2nc3ccccc3n3nnnc23)cc1	none (no result: RE007 growth inh, HCV inh)
COCCCNC(=O)C1CCN(C(=O)c2cc3sccc3n2Cc2ccc(F)cc2)CC1	HCV inh inconclusive (no result: FMDV inh)
CC(=O)O[C@@H]1N=C(c2ccccc2)c2ccccc2NC1=O	none (no result: RE007 growth inh, HCV inh, LASV entry inh, Sm TGR inh, FMDV inh)
CCc1ccccc1CC1CN(Cc2ccccc2)Cc2ccccc2N1c1ccc(OC)cc1 (configuration not stated)	none (no result: Marburg entry inh, HCV inh, LASV entry inh, Sm TGR inh)
Cc1oc2cc(O)cc(C)c2c(=O)c1-c1cnn(-c2ccccc2)c1	Marburg entry inh inconclusive, HCV inh 8.9µM, LASV entry inh inconclusive
COC(=O)CN1C(=O)[C@H]2[C@@H](c3ccc(C)o3)N3C(=O)CN(Cc4ccccc4)C(=O)[C@@]3(Cc3ccccc3)[C@H]2C1=O	Sm TGR inh inconclusive (no result: Marburg entry inh, LASV entry inh)
CC1(C(=O)NCc2ccc(F)c(F)c2)Cc2c(-c3ccccc3)ccnc2O1 (configuration not stated)	none (no result: Marburg entry inh, HCV inh, LASV entry inh, Sm TGR inh)
CC1=NN(c2ccccc2)C(=O)/C1=C\C=C1\N(C)c2ccccc2C1(C)C	HCV inh inconclusive, FMDV inh inconclusive
O=C(c1ccc(CS(=O)(=O)c2c(Cl)cccc2Cl)o1)N1CCCC1	Sm TGR inh 35µM (no result: Marburg entry inh, LASV entry inh)
COc1ccc(CNCCC(c2ccc(C)cc2)c2ccco2)cc1 (configuration not stated)	Marburg entry inh 28µM (no result: RE007 growth inh, HCV inh)
OC(c1cc(-c2cccc(Cl)c2)nc2ccccc12)C1CCCCN1 (configuration not stated)	Marburg entry inh 11µM, HCV inh inconclusive, LASV entry inh inconclusive, FMDV inh inconclusive (no result: Sm TGR inh)
O=C(CCC(=O)N(Cc1ccco1)C(C(=O)NC1CCCC1)c1ccncc1)Nc1cccnc1 (configuration not stated)	Sm TGR inh 25µM
O=S(NCc1ccco1)C12CC3CC(CC(C3)C1)C2 (configuration not stated)	Sm TGR inh 22µM (no result: FMDV inh)
CC(=O)N1c2c(cc(Br)cc2S(=O)(=O)NCc2cccnc2)CC1C (configuration not stated)	none
CCCCCCCCCCCCCCCC[N+](C)(C)CCl	RE007 growth inh 22.4µM (no result: Sm TGR inh)
COc1ccc(/C=C2\N=C(C)OC2=O)cc1OC(C)=O	Sm TGR inh inconclusive (no result: Marburg entry inh, LASV entry inh)
C[n+]1c(-c2ccccc2)c2cc(N)ccc2c2ccc(N)cc21	HCV inh 2.5µM, FMDV inh inconclusive (no result: Marburg entry inh, LASV entry inh)
CSc1ncc(Cl)c(C(=O)Nc2nnc(SC/C=C/c3ccccc3)s2)n1	HCV inh inconclusive
O=C(NCCc1csc(-c2ccccc2)n1)c1cccs1	HCV inh inconclusive (no result: Marburg entry inh, LASV entry inh)
O=C(NC(=S)NNC(=O)c1cnccn1)c1ccc(F)cc1	HCV inh 14.1µM (no result: Marburg entry inh, LASV entry inh)
Cc1nc2ccn(Cc3ccco3)c(=O)c2cc1C(=O)NCc1ccccc1	LASV entry inh inconclusive (no result: Marburg entry inh, RE007 growth inh, HCV inh)
COC(=O)c1ccc(C(=O)NC2CCCc3c2cnn3-c2ccc(C)c(C)c2)cc1 (configuration not stated)	Marburg entry inh inconclusive, HCV inh 13µM, LASV entry inh inconclusive, FMDV inh inconclusive
O=C(C1CCC(CNc2nc(=S)[nH]c3ccccc23)CC1)N1CCN(c2ccc(F)cc2)CC1 (configuration not stated)	Marburg entry inh inconclusive, HCV inh inconclusive, LASV entry inh inconclusive, FMDV inh 18µM
COc1ccccc1CNS(=O)(=O)c1cc(C(=O)Nc2cccc(C(F)(F)F)c2)ccc1F	LASV entry inh inconclusive (no result: Marburg entry inh, RE007 growth inh, HCV inh)
CC(C)Oc1cccnc1N(C)C1CCN(Cc2ccccc2)CC1	Marburg entry inh 1.8µM (no result: Sm TGR inh)
COc1cc(-c2cnc3ccccc3c2)cc2c1OCCN(C(=O)Cn1nccc1C)C2	none (no result: Marburg entry inh, RE007 growth inh, HCV inh, LASV entry inh, Sm TGR inh)
Cc1ccc(Nc2cc(C)c3c(O)cccc3n2)cc1C	HCV inh inconclusive (no result: Marburg entry inh, LASV entry inh)
Cn1nc([N+](=O)[O-])c(C(C#N)c2nc3ccccc3n2C)c(Cl)c1=O (configuration not stated)	Sm TGR inh 32µM
O=C(Nc1cc(C(F)(F)F)ccc1N1CCCCC1)c1ccco1	Marburg entry inh inconclusive, HCV inh inconclusive
CCSc1nnc(NC(=O)c2nc(S(=O)(=O)Cc3ccc(F)cc3)ncc2Cl)s1	HCV inh inconclusive, LASV entry inh inconclusive, Sm TGR inh 35µM, FMDV inh 8.9µM
Cc1cccc2sc(NC(=O)c3ccc(Cl)s3)nc12	HCV inh 10µM (no result: Marburg entry inh, LASV entry inh)
COc1ccc(NC(=O)NCCCN2CCN(c3cc(C)ccc3C)CC2)cc1	HCV inh 10µM, FMDV inh inconclusive (no result: Marburg entry inh, LASV entry inh)
CCN(CCCc1ccccc1)CCCc1ccccc1	Marburg entry inh 5.8µM, LASV entry inh inconclusive
Cc1cc(C)nc(NC(N)=NCCc2c[nH]c3ccccc23)n1	Marburg entry inh inconclusive, HCV inh 10µM
O=c1c(CN2CCN(Cc3ccccc3)CC2)coc2ccc(Cl)cc12	RE007 growth inh inconclusive, HCV inh inconclusive, Sm TGR inh 7.1µM
Cc1cccc(C(=O)N[C@H]2CC[C@@H](n3cc(C(=O)N4CCCC4)nn3)CC2)c1	none (no result: Marburg entry inh, RE007 growth inh, HCV inh, LASV entry inh, Sm TGR inh)
O=C(Cc1ccccc1)N1CCc2[nH]nc(-c3ccccc3)c2C1	Marburg entry inh inconclusive, LASV entry inh 11µM
CCc1cccc2c(C(=O)CCl)c[nH]c12	Marburg entry inh inconclusive, Sm TGR inh 7.94µM, FMDV inh 28.2µM
COC(=O)CCNC(=O)N1CCN(c2nnc(C)c3c(C)n(-c4ccc(Cl)cc4)nc23)CC1	none (no result: Marburg entry inh, RE007 growth inh, HCV inh)
CC1CCN(CCn2c(=S)[nH]c3ncccc3c2=O)CC1	none (no result: RE007 growth inh, HCV inh, LASV entry inh, Sm TGR inh, FMDV inh)
CC(C)NC(=O)C1CCC(Cn2c(=O)c3sccc3n(CC(=O)Nc3ccccc3)c2=O)CC1 (configuration not stated)	none (no result: Marburg entry inh, RE007 growth inh, HCV inh)
Nc1c(C(=O)NCCc2ccccc2)sc2nc(N3CCOCC3)c3c(c12)CCCC3	HCV inh inconclusive
O=C(CCS(=O)(=O)c1nc(-c2cccs2)cc(C(F)(F)F)n1)Nc1ccc(Br)cc1	Marburg entry inh inconclusive, Sm TGR inh inconclusive, FMDV inh 40µM (no result: RE007 growth inh, HCV inh)
O=C(CCCN1C(=O)S/C(=C\c2ccccc2)C1=O)NNC(=O)c1ccccc1O	Marburg entry inh 1.8µM, HCV inh inconclusive, LASV entry inh inconclusive, FMDV inh inconclusive
Cc1ccc(C)c(N2CCN(C(=O)c3cc4c(=O)n(Cc5ccco5)ccc4nc3C)CC2)c1	Sm TGR inh 39.8µM, FMDV inh inconclusive (no result: Marburg entry inh, RE007 growth inh, HCV inh)
O=C(c1ccco1)N1CCN(Cc2cccc3ccccc23)CC1	Marburg entry inh 5.01µM, LASV entry inh 10µM
CN1CCN(c2ccc(C(F)(F)F)cc2NC(=O)c2ccco2)CC1	Marburg entry inh 10µM
COC(=O)[C@@H]1CC[C@H](C)[C@@H](c2ccc(C)cc2)N1C(=O)c1ccc(C=NO[C@@H](C)c2cc(-c3c(C)cc(C)cc3C)no2)cc1	none (no result: RE007 growth inh, HCV inh, LASV entry inh, Sm TGR inh, FMDV inh)
COc1cc(NC(=O)Cn2ccn(Cc3ccccc3OC)c(=O)c2=O)cc(OC)c1	none (no result: Marburg entry inh, RE007 growth inh, HCV inh)
CN(C)CCNC(=O)c1sc2nc(-c3ccccc3)cc(C(F)(F)F)c2c1N	Marburg entry inh 5.01µM, HCV inh 10µM, LASV entry inh inconclusive
O=C(NC(Cc1c[nH]c2ccccc12)C(=O)Nc1ccc(F)c([N+](=O)[O-])c1)c1cccs1 (configuration not stated)	Marburg entry inh 0.79µM, HCV inh inconclusive, LASV entry inh 0.58µM
